Source: PubChem BioAssay
A selection: hits, their analogues and other compounds. The true share with any hit is near 3.7%.
CHT block – inhibits the human high affinity choline transporter | Q9GZV3 | CHT-expressing cells, membrane potential dye, choline response; hits give low values | B-score at 10 µM | 0.86% of 310,000 active;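 active means B-score over 3 SD under the library average, and starting fluorescence ratio not unusually high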;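 further: choline stimulus applied at its EC90 after an EC20 pre-addition; B-score computed on integrated fluorescence ratio after choline addition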
Target sequence (Q9GZV3 whole entry, looked up): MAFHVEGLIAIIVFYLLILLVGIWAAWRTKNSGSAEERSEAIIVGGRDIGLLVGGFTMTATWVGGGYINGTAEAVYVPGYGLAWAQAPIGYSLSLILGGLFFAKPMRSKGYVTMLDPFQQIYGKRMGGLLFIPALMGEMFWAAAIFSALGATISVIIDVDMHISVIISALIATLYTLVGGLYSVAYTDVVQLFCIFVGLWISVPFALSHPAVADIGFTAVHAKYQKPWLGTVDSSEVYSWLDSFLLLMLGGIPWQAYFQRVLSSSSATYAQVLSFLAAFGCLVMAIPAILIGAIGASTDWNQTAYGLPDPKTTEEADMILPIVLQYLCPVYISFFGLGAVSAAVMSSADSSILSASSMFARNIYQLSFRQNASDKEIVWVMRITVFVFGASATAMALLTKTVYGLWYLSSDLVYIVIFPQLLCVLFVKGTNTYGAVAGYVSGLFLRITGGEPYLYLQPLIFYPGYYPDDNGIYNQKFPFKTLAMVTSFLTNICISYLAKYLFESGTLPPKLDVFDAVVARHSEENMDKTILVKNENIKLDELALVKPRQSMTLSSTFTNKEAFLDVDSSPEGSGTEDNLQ
ANO1 block – inhibitors of mouse TMEM16A calcium-activated chloride channel; normalized B-score (activity score, 25-100; higher = stronger inhibition) at 10 µM; HEK293 TMEM16A/YFP iodide influx fluorescence, ionomycin; Q8BHY3; 1.2% of 310,000 active; AID 588511;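 active means ratio plate-corrected score three or more library SD toward inhibition, starting fluorescence score within five deviations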;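 further: score derived from kinetic fluorescence span divided by baseline fluorescence per well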
GPR7 antag – blocks human GPR7 receptor signaling. 1.1% of 290,000 active. GPR7-expressing cells, fluorescence antagonist assay. inhibition, % at 4.4 µM. P48145; in the data active means inhibition above about 16%, passing the limit was not always enough;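 further: cells stimulated with the agonist NPW; 0% = agonist with vehicle and 100% = vehicle without agonist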
CHT PAM – allosterically activates the human high affinity choline transporter; 0.49% of 310,000 active; Q9GZV3; B-score at 10 µM; CHT-expressing cells, membrane potential dye, choline EC20; hits give high values; LV-AA mutant CHT in HEK293 cells;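 active means initial fluorescence not abnormally high and integrated response B-score, plate-corrected, over 3 SD above library mean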
Kir21 block – Kir2.1 (mouse) channel inhibition. P35561. HEK293-Kir2.1, FluxOR thallium flux fluorescence; hits give low values. B-score at 10 µM. 0.85% of 310,000 active. AID 1672;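 active means fluorescence ratio B-score at or below minus 3 SD of library scores, with starting-brightness B-score within 2 SD, cut at about -4.2 in these data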;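 further: channel flux triggered by added potassium and thallium sulfate stimulus; B-score of peak minus minimum fluorescence over baseline after thallium stimulus; more negative B-score means stronger Kir2.1 block with less thallium influx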
ANO1 activ – activators or potentiators of mouse TMEM16A chloride channel. Q8BHY3. HEK293 TMEM16A/YFP-H148Q/I152L, iodide quench fluorescence; hits give low values. B-score at 10 µM. 0.3% of 340,000 active;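 active means fluorescence-ratio B-score plate-corrected deviation score at least 3 library SD below zero, with starting fluorescence score within 5 deviations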;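 further: channel opened by trigger with iodide after compound preincubation; score built on the fluorescence ratio of max minus min over baseline; more negative score means more quench and so TMEM16A activation or potentiation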
CHT activ conf – human CHT activation, confirmatory screen; shares compounds with CHT PAM; CHT-expressing cells, membrane potential dye fluorescence (FDSS); % of choline EC20–EC90 response window; HEK293 expressing CHT LV-AA mutant; choline added at its EC20; activation, % at 10 µM; 91% of 2,500 active;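 active means primary screen active, with duplicate mean activation above negative control mean plus 3 SD, cut at about 11% in these data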
HEK293 MP dye – CHT activator counter-screen hit in parental HEK293 cells; shares compounds with CHT PAM; membrane potential dye fluorescence (FDSS); measured after EC20 choline addition; ratio readout change at 10 µM, hits read low; 62% of 2,500 active; AID 623908;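 active means duplicate-averaged ratio beyond 3 SD from buffer wells, up or down, though filed actives are nearly all decreases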
Starred values were filed as active, the others as inactive.

For CC(=O)N1CCN=C1SCc1cccc(F)c1 the results were CHT block inactive, ANO1 block inactive, GPR7 antag -3, CHT PAM inactive, Kir21 block 0.57 and ANO1 activ inactive.
Screening O=C(c1ccc(Cl)c(S(=O)(=O)N2CCCCC2)c1)N1CCN(c2ccccc2)CC1 returned CHT block inactive, ANO1 block inactive, GPR7 antag 19, CHT PAM inactive, Kir21 block -0.43 and ANO1 activ inactive.
Cc1c(OCC(=O)NCCCN2CCCC2=O)ccc2c3c(c(=O)oc12)CCC3 was read as CHT block inactive, ANO1 block inactive, GPR7 antag -5, CHT PAM inactive, Kir21 block -0.01, ANO1 activ inactive, CHT activ conf 36* and HEK293 MP dye -30*.
For CC(C)(C)c1ccc(C(=O)NCCC(=O)N2CCCC2)cc1 the results were CHT block inactive, ANO1 block inactive, GPR7 antag -7, CHT PAM inactive, Kir21 block 1.7 and ANO1 activ inactive.
Screening C[n+]1c2n(c3ccccc31)N=C(c1ccccc1)CS2 returned CHT block inactive, ANO1 block inactive, GPR7 antag -5, CHT PAM 7.1*, Kir21 block 0.49, ANO1 activ inactive, CHT activ conf 58* and HEK293 MP dye -55*.
`Cc1ccccc1-n1nc(CSc2nc3ccccc3[nH]2)c(-c2ccccc2)c1N` gave CHT block inactive, ANO1 block inactive, GPR7 antag 0, CHT PAM inactive, Kir21 block -1.2, ANO1 activ inactive, CHT activ conf 35* and HEK293 MP dye inactive.
`CC(OC(=O)CC(NC(=O)c1ccccc1Cl)c1ccccc1)C(=O)Nc1cccc(Cl)c1Cl` (stereo unspecified) gave CHT block inactive, ANO1 block inactive, GPR7 antag 20, CHT PAM inactive, Kir21 block -0.17, ANO1 activ inactive, CHT activ conf 31* and HEK293 MP dye inactive.
Screening N#CC(C#N)=c1ccc2c(c1)NC1(CCCCC1)N=2 returned CHT block inactive, ANO1 block inactive, GPR7 antag -14, CHT PAM 6.4*, Kir21 block -0.04, ANO1 activ inactive, CHT activ conf 51* and HEK293 MP dye -64*.
For Cc1sc2nc(CN3CCCC3)nc(N3CCC(C(N)=O)CC3)c2c1C the results were CHT block inactive, ANO1 block inactive, GPR7 antag 9, CHT PAM 8.9*, Kir21 block 1.4, ANO1 activ inactive, CHT activ conf 67* and HEK293 MP dye -54*.
For CCN(CC)C(=O)Cn1ncc2c1-c1ccccc1OC2 the results were CHT block inactive, ANO1 block inactive, GPR7 antag -2, CHT PAM inactive, Kir21 block 1.2 and ANO1 activ inactive.
Screening CC(=O)c1c(C)nc2ccccc2c1N returned CHT block inactive, ANO1 block inactive, GPR7 antag -12, CHT PAM 8.6*, Kir21 block 1.3, ANO1 activ inactive, CHT activ conf 56* and HEK293 MP dye -44*.
COc1cccc(Cl)c1NC(=O)N1CCN(c2cc(C)nc3ccccc23)CC1 was read as CHT block inactive, ANO1 block inactive, GPR7 antag -12, CHT PAM 6.7*, Kir21 block -3.3, ANO1 activ inactive, CHT activ conf 42* and HEK293 MP dye -50*.
Screening CC(=O)NNc1cc(C)nc(N)n1 returned CHT block inactive, ANO1 block inactive, GPR7 antag 7, CHT PAM inactive, Kir21 block -0.48 and ANO1 activ inactive.
Cc1ccc(Sc2c([N+](=O)[O-])ncn2C)cc1 was read as CHT block inactive, ANO1 block inactive, GPR7 antag -12, CHT PAM inactive, Kir21 block 0.22 and ANO1 activ inactive.
Screening Cc1ccc2ccc3ccc(C)nc3c2n1 returned CHT block inactive, ANO1 block inactive, GPR7 antag 20, CHT PAM 11*, Kir21 block 1.3, ANO1 activ inactive, CHT activ conf 67* and HEK293 MP dye -75*.
Screening Cc1ccc(N/C(N)=N/c2nc(CSc3nnc(N)s3)cc(=O)[nH]2)cc1 returned CHT block inactive, ANO1 block inactive, GPR7 antag -12, CHT PAM inactive, Kir21 block -0.08, ANO1 activ inactive, CHT activ conf 5 and HEK293 MP dye inactive.
`COc1ccc(-n2c(-c3ccc(Br)cc3)c[n+]3c2SC(C)C3)cc1` (stereo unspecified) gave CHT block inactive, ANO1 block inactive, GPR7 antag 6, CHT PAM inactive, Kir21 block 0.32, ANO1 activ inactive, CHT activ conf 36* and HEK293 MP dye -52*.
Screening CCOc1cc(NC(=S)NCC2CCCO2)c(OCC)cc1NC(=O)CC(C)C (stereo unspecified) returned CHT block inactive, ANO1 block inactive, GPR7 antag 2, CHT PAM inactive, Kir21 block 0.92 and ANO1 activ inactive.
`COc1ccc2c(c1)c1ncn(CCN3CCNCC3)c(=O)c1n2C` gave CHT block inactive, ANO1 block inactive, GPR7 antag -12, CHT PAM inactive, Kir21 block 0.46, ANO1 activ inactive, CHT activ conf 16* and HEK293 MP dye -20*.
`CCN(Cc1ccccc1)CC(O)COC(c1ccc(OC)cc1)c1ccc(OC)cc1` (stereo unspecified) gave CHT block inactive, ANO1 block inactive, GPR7 antag 3, CHT PAM inactive, Kir21 block -8.8*, ANO1 activ inactive, CHT activ conf 15* and HEK293 MP dye inactive.
Screening CN(C(=O)CC(NC(=O)c1ccccc1Cl)c1ccccc1)c1ccccc1 (stereo unspecified) returned CHT block inactive, ANO1 block inactive, GPR7 antag -12, CHT PAM inactive, Kir21 block 0.68 and ANO1 activ inactive.
Screening CCN1CCCC(NC(=O)c2cc([N+](=O)[O-])ccc2OC)C1 (stereo unspecified) returned CHT block inactive, ANO1 block inactive, GPR7 antag -7, CHT PAM 7.3*, Kir21 block -0.18, ANO1 activ inactive, CHT activ conf 36* and HEK293 MP dye -35*.
C[C@@H]1CC=C[C@H]2[C@H]1C(=O)N(Cc1ccccc1)[C@H]2c1cccc([N+](=O)[O-])c1 was read as CHT block inactive, ANO1 block inactive, CHT PAM 6.3*, Kir21 block 0.73, ANO1 activ inactive, CHT activ conf 26* and HEK293 MP dye inactive.
COc1cc(CNC2CCCC2)c(Br)cc1OC1CCCC1 was read as CHT block inactive, ANO1 block inactive, GPR7 antag 5, CHT PAM inactive, Kir21 block -0.24 and ANO1 activ inactive.
